# According to the supplement of paper PMC11417369:
# In all, about 25,000 sequences were measured (“ln(normalized median fluorescence intensity)”: median about 7.1, highest 2% from about 10 on). Only a selection was taken, and the highest values are over-represented in it overall.
# System: PfSIP2 AP2 domain 1 (GST-tagged)
# Assay: gcPBM binding intensity (ln(normalized median fluorescence intensity)); higher = stronger DNA binding
# How it was run: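 An Agilent 4 × 180k array of primer-extended double-stranded 36-bp intergenic genomic probes, with negative controls, was incubated for 1 h with GST-tagged P. falciparum DNA-binding domains expressed in E. coli. Alexa488 anti-GST antibody detected bound protein, scanned at 488 nm. Binding intensity is the highest Masliner-normalised natural-log median intensity across replicate spots of either probe orientation.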
row,Sequence,gcPBM binding intensity (ln)
1,ATAACATACATAACAACACACAATATTTATAGGTAT [CACACA_site6243],7.12
2,GTATATAAATATATATATATATATATATCTATATTT [CACACA_negctrl_site871],7.42
3,CCATGTCACAATTTTTCACACACAAAATTTATATAC [CACACA_site8628],7.39
4,GTGTATTTTGTGCGCACACACATGCAAAAAGAAATA [CACACA_site6660],9.54
5,TTTATAAATATTCTCACACACTTTTTATTTTAACAA [CACACA_site6454],6.93
6,ATATAAATGATATGTACACACATTTATATATATAAA [CACACA_site3475],7.04
7,ATATTTAAAGAATAAGTGCAAAATGTAATTAATTTT [GTGCAC_site9901],7.91
8,ATAGGACCTATGTGCCCATGGGTACATTAAAAAAAA [CACACA_negctrl_site1465],6.83
9,TATATATTTTTATGTGTGCACTGTTTCATAAAAGAA,10.9
10,TATATTTTTATGTGTGTGCACAAAATAACAAAATAT [GTGCAC_site9596],9.36
11,AACATACGACAATACGCACACATATAAGTACATATT [CACACA_site8584],7.13
12,AGATATATATATAGGTGTACTGGAATGAAATTGTTT [XGTACX_site8200],6.94
13,GAAAGAATAAAATAAACATGCAAATAAAACATAAAA [TGCATGCA_site471],7.2
14,CACCCACACCAACACACACACATATATATATATATA [CACACA_site362],9.74
15,TATATATTATGACCACCACACACCTATACACATAAC [CACACA_site8773],7.3
16,CGAGCAAGACGGGGTGCACACAAACTAATATGCCGA [CACACA_site7936],12.1
17,TAAAAATAAATAAATACATGCACCAAAAATAAATTT [TGCATGCA_site801],10.2
18,TTTTATGCATGTGAAGTGCAAAATAAAAAATAAAAT [GTGCAC_site9612],10.2
19,CACGTGAAAATACAAGCATGCAAGCTTTTTTTTTCT [TGCATGCA_site642],6.53
20,TATATATAGAAACACACACACACATATATATATATA [CACACA_site4116],9.25
21,CCAACATGCCCACGCACACACAAAAAAAGCATGCAT [CACACA_site4217],7.23
22,CTATTTCAATTTAGTGCACACATTTTAATTTATAAG [CACACA_site2040],10.5
23,CCGTTGAACATATATGCACACACATAAAATAAAAAA [CACACA_site8761],7.65
24,AATCCTTCATATGTAGTGCATATTAACAAAATAAAA [GTGCAC_site9500],8.78

row,Sequence,gcPBM binding intensity (ln)
1,ACAAAAAAATAAGGTGCACACAAAAAAAAAAAAAAA [CACACA_site8171],12
2,TATTTAAAATAATAACAAAATTAACATAAATATATA [GTGCAC_negctrl_site472],6.82
3,TATATATATATACATTGTACATTATTGATTATAACA [XGTACX_site1678],9.52
4,ATATATATATAATAAGTGCAAAAAAAAGAAAAAAAT,8.48
5,CTTTCATATGTTTTAACACACACGCATATATTATAG [CACACA_site7033],7.08
6,AAAGAATTTGCATATACACACAAAAAAATAAATACA [CACACA_site4373],7.03
7,GCACCCTGTATGAATGCACACATTCATAGAATTGCT [CACACA_site5475],8.46
8,ATATATATTAATAGTTGTACTATTATAATATTACAA [XGTACX_site1213],7
9,TTAATAATTAATTATAGTACACATTTATATTAATAA [XGTACX_site190],7.03
10,TATAATGCTCTTCTTTGTACATATTATGATTATATT [XGTACX_site2332],7.15
11,ATATAATATGGTATTACACACTGTTAAAAGTATGGC [CACACA_site5190],7.03
12,TTTTGTTTATGTGTGCATTATATTATATTTTTTATT [TGCATGCA_negctrl_site146],7.83
13,TAAATATATTTATATTGTACATTTATGTTGATACCA [XGTACX_site228],6.88
14,ATACTAACATTTTTTTGTACATATAACTATAAAATA [XGTACX_site1033],7.32
15,CCTTTCACATATAATACATGCATTATTATATATGAA [TGCATGCA_site287],7.51
16,TATAATAGTTCATAGGTGCAATATAATAAATTTATA [GTGCAC_site9573],9.98
17,TGTGCACATAATTAGTGTACATTTTTTATTTAGACA [XGTACX_site317],10.9
18,AATAAATAGATATATACACACATATATGTGTACATA [CACACA_site7476],7.06
19,CATTTATATAAAGAATGTACACACAGAAATGCACAC [XGTACX_site4718],8.37
20,ATTATATAACAAAATAGTACATATATTTATTACATC [XGTACX_site336],6.99
21,ATTACATACGAGCACACGTAAAAGTATAATATAAAA [GTGCAC_negctrl_site446],6.94
22,TATATATATAAGTGCACACTGAACCAAGAAAATTAT [CACACA_site3008],10.5
23,TTTTTTTTTTTTTTGTGTACATATAATGCACATTAT [XGTACX_site6505],8.07
